Most compounds without a hit are left out; they make up all but 2.4% or so of the library.
ClpP mod: qHTS Assay for Activators of ClpP; ATP-dependent Clp protease proteolytic subunit (Bacillus subtilis (strain 168)), P80244; purified B. subtilis ClpP, FRET peptide cleavage, 20 min; Potency, µM (highest dose often 57.5 µM), for inactives: at the highest dose activity change, negative = active; actives 1.9% (n = 340,000); active = well fitted falling curve with a large enough effect; inconclusive = small, poorly fitted or top-dose-only effect; inactive = no such curve, though single readings can be large or run the other way; note: the source files actives as falling curves though it sought activators and does not explain the sign; nearly all actives have a fitted effect of over 65% in size
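Purified B. subtilis ClpP, 10 microg/mL final in Tris/HCl pH8 with KCl, BSA, glycerol and Tween-20, cleaved an Abz/nitrotyrosine-quenched decapeptide. Fluorescence (ex 320, em 430) was read at 0 and 20 min at room temperature. Delta was normalized to 5.8 microM ADEP and DMSO/no-enzyme controls.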
TDP1 block: TDP1 (human) enzyme inhibition; Q9NUW8; recombinant TDP1, AlphaScreen DNA substrate cleavage; Potency, µM (series often up to 130 µM), without a hit: top-dose activity change, negative = inhibition, most hits filed as inhibitors; actives 0.28% (n = 350,000); note: % is set by controls: 0 for no effect and ±100 for the full control effect; nearly all actives have a fitted effect of over 40% in size
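Steps: enzyme plus compound, 15 min RT; add biotin/phosphotyrosine-FITC oligonucleotide (15 nM final), react 5 min; add donor/acceptor beads (10 ug/ml final), 10 min; read AlphaScreen. Tdp1 at 1 nM final.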
Rango-impB inh: prevents formation of the Rango-importin beta complex; Rango CFP/YFP FRET sensor + importin beta, 45 min; Potency, µM (highest dose often 92.2 µM), for inactives: at the top dose inhibition of complex formation; actives 0.031% (n = 340,000); AID 540263; calls by dose curve;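 note: 0% = DMSO wells and 100% = buffer wells lacking importin beta; nearly all actives have a fitted effect of over 15% in size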
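Inhibition scored from the CFP 486 nm/YFP 530 nm FRET ratio 45 min after adding 0.125 microM importin beta to 50 nM Rango biosensor preincubated 5 min with compound (room temperature, PBS with DTT, Tween-20, BSA). No-importin wells as positive control.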
Rango release inh: inhibition of RanGTP-driven Rango-importin beta dissociation | actives 0.071% (n = 340,000) | Biochemical FRET Rango-importin beta, RanGTP-induced dissociation | O95149+P62826 | Potency, µM (series often up to 46.1 µM), for the others: top-dose activity change, negative = inhibition; calls by dose curve; note: % of control where 0% means no effect; nearly all actives have a fitted effect of over 45% in size
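Quantitative HTS using a FRET biosensor: 0.1 uM Rango, 0.25 uM importin beta, 0.6 uM Ran, 2 mM GTP, 0.2 uM RCC1 final, PBS with DTT, Tween-20 and BSA. Post-read taken 45 min after Ran addition.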
TSG101-PTAP inh: blocks PTAP/TSG101 interaction to inhibit HIV-1 budding; Q99816; Fluorescence polarization, FITC-PTAP peptide / Tsg101 binding; Potency, µM (doses to about 115 µM), for inactives: at the highest dose activity change, negative = inhibition, most hits filed as inhibitors; 340,000 tested, under 10 active; active = well fitted inhibition curve with a large enough effect in the main read-out, with a control signal flat, not every such curve was filed as active; inconclusive = small, poorly fitted or top-dose-only effect, or effect the other way, or a change in a side signal; inactive = no such curve, though single readings can be large or run the other way; note: % of control where 0% means no effect
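Tsg101 binding domain (10 uM final) was mixed with compound and a FITC-labeled PTAP peptide (50 nM final) in HEPES pH 7.5 buffer with NaCl, Tween 20, EDTA and TCEP; fluorescence polarization was read after 20 min at r.t.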
12-LOX inh: inhibitors of human 12S-lipoxygenase ALOX12 | P18054 | purified 12hLO, xylenol orange hydroperoxide absorbance | Potency, µM (top dose mostly 108 µM), for the others: at the highest dose activity change, negative = inhibition, hits mostly inhibitors | actives 1.1% (n = 580,000) | AID 1671190; note: % is set by controls: 0 for no effect and ±100 for the full control effect
Target sequence (P18054 whole entry, looked up): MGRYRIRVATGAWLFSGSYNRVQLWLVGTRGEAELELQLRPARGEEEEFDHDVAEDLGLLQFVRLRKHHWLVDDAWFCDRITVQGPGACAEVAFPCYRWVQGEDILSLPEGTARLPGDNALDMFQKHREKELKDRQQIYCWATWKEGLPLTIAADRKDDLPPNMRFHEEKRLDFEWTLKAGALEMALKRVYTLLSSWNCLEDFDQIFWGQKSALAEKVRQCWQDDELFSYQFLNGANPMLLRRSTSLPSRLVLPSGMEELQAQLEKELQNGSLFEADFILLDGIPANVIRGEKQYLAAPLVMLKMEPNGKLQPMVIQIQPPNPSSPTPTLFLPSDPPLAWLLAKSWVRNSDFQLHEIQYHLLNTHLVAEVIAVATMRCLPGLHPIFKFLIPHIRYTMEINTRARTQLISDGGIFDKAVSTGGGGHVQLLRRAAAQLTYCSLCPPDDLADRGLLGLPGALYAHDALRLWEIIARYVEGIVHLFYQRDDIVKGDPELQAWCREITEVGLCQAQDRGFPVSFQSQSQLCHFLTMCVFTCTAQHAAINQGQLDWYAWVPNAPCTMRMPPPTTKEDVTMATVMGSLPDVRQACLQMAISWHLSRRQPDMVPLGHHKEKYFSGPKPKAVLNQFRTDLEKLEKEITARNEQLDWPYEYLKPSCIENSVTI
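Hydroperoxide product was detected by ferrous iron/xylenol orange as the 573 to 405 nm absorbance ratio. Arachidonic acid at 40 uM (final) was turned over for 30 min at room temperature by 150 nM human 12hLO, pH 7.0 Hepes buffer, after 15 min compound preincubation.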
An asterisk follows results filed as active; ? = inconclusive; / = no result given; ! = not confirmed by another sample; [ ] = remark or other dose. Unless noted, calls come from the whole dose curve; as a rule, active = well fitted curve in the direction sought with a large enough effect; inconclusive = small, poorly fitted or top-dose-only effect, or another doubt; inactive = no such curve, though single readings can be large; an effect the other way counts as inactive or inconclusive. Potency is the fitted concentration of half-maximal effect.

SMILES	ClpP mod	TDP1 block	Rango-impB inh	Rango release inh	TSG101-PTAP inh	12-LOX inh
Cc1ccc(C(=O)NC(c2ccc(Cl)cc2)c2cccnc2)cc1 (stereo not drawn)	/	/	/	/	/	10.2%
CNC(=S)N(Cc1ccco1)Cc1cc2cc3c(cc2[nH]c1=O)OCCO3	?	0.0%	?	1.0%	-6.5%	-17.0%
CCn1cc(S(=O)(=O)c2ccccc2)c(=O)c2cc(F)c(N3CCCCCC3)cc21	31.6µM*	-5.0%	/	/	/	-0.8%
CC(C)N1C(=O)S/C(=C\c2ccc(-c3ccc(Cl)c(C(=O)O)c3)o2)C1=O	-1.0%	25.1µM*	?	?	-6.6%	?
COc1ccc(-n2nnnc2C(C2CC2)N2CCN(C/C=C/c3ccccc3)CC2)cc1 (stereo not drawn)	0.8%	/	/	/	/	39.8µM*
O=c1n(Cc2ccccc2)c2cc(Cl)cnc2n1Cc1ccccc1	28.2µM*	-5.3%	-5.1%	7.4%	-7.1%	0.0%
C[C@@H](NC(=O)Nc1ccccc1)c1onc(-c2ccc(F)cc2)c1C(=O)O	/	/	/	/	/	63.1µM*
COc1ccnc(NCc2cccnc2)c1C#N	31.6µM*	3.9%	-3.5%	-3.7%	-5.3%	-11.8%
Cc1nn(C)cc1CNC(=O)Nc1ccc(Br)cc1Cl	-0.4%	5.5%	6.2%	-3.5%	-6.3%	0.0%
COC(=O)C1=C(C)N(Cc2ccc(Cl)cc2)C(=S)NC1c1ccc(F)cc1 (stereo not drawn)	/	/	/	/	/	39.8µM*
Cc1ccc(NC(=O)CN(C)C(=O)C(C)OC(=O)c2ccccc2NCCO)cc1 (stereo not drawn)	25.1µM*	-1.1%	2.2%	4.3%	-0.1%	-2.4%
CCS(=O)(=O)c1ccc(Cc2ccc(S(=O)(=O)CC)cc2)cc1	/	/	/	/	/	8.91µM*
Cc1ccc(-c2cc3c(=O)n(CCNC(=O)Cc4ccc(Cl)cc4)ccn3n2)cc1C	/	/	/	/	/	39.8µM*
CCc1cccc(NC(=O)Cn2c(N3CCOCC3)nc(C)cc2=O)c1	/	/	/	/	/	19.4%
Cc1ccc(CNC(=O)N2C[C@@H](Oc3cccnc3)C[C@H]2C(=O)N2CCCC2)cc1	/	/	/	/	/	8.9%
O=C(O)c1cc2ccccc2c(Cc2c(O)c(C(=O)O)cc3ccccc23)c1O	1.3%	/	/	/	/	12.6µM*
CCNC(=S)Nc1ccc(OCc2nc3ccccc3s2)cc1	0.2%	/	2.5%	13.8%	-3.7%	44.7µM*
CC(=O)C1=C(C)N(Cc2ccc(Br)cc2)C(=S)NC1c1cccc(Br)c1 (stereo not drawn)	/	/	/	/	/	31.6µM*
CCN(CC)CCN1C(=O)c2ccccc2NC1c1cc(OC)c(OC)c(OC)c1 (stereo not drawn)	12.6µM*	5.0%	-1.0%	1.4%	-4.1%	16.8%
CCn1cnc2c1c(=O)n(CC(=O)NC(C)c1ccccc1)c(=O)n2Cc1ccccc1 (stereo not drawn)	/	/	/	/	/	-3.6%
O=C1c2cccc3cccc(c23)C(=O)N1c1ccc(O)cc1	-5.1%	-19.4%	-4.9%	1.2%	-0.5%	-8.0%
O=C(NCCc1ccccc1)c1ccccc1NC(=O)C1CC=CCC1C(=O)O (stereo not drawn)	-13.8%	2.6%	-5.2%	-11.2%	-2.0%	23.2%
CC(C)c1ccc(/C=C(\C#N)C(=O)NC2CCCCCC2)cc1	/	/	/	/	/	-1.2%
COC(=O)\C(C(C)=O)=C(/C=C/C=C/N(C)C)N(C)C	0.6%	22.4µM*	?	?	-8.9%	?
CN(Cc1ccccc1)C(=O)C[C@@H]1O[C@H](CNC(=O)c2ccc(N(C)C)cc2)[C@@H](O)[C@H]1O	/	/	/	/	/	73.8%
SMILES	ClpP mod	TDP1 block	Rango-impB inh	Rango release inh	TSG101-PTAP inh	12-LOX inh
O=c1cc(CSc2nnnn2-c2ccccc2)[nH]n1-c1ccc(Cl)cc1	/	/	/	/	/	39.8µM*
CCN1CCN(c2oc(-c3cccs3)nc2C#N)CC1	/	/	/	/	/	-19.1%
CCCc1cc(=O)c2c(O)cccc2o1	0.7%	-2.9%	-3.2%	-5.7%	-2.8%	11.1%
O=c1[nH]c(/C=C/c2ccccc2OC(F)F)nc2c1cnn2-c1ccccc1	11.2µM*	5.6%	-3.2%	-21.3%	-0.8%	-6.9%
O=C(OCC(=O)N1N=C(c2ccc(Cl)cc2)CC1c1ccco1)c1ccccc1O (stereo not drawn)	35.5µM*	6.1%	-1.3%	8.4%	-0.2%	29.0%
CCOC(=O)[C@]12CCC=C1N(Cc1ccc3c(c1)OCO3)C(=O)[C@H](CC(=O)NCCc1ccccc1OC)C2	-3.0%	/	/	/	/	39.8µM*
O=[N+]([O-])c1cc(C(F)(F)F)ccc1NCCCCNS(=O)(=O)c1ccc(Cl)cc1	2.0%	6.9%	-1.7%	?	-0.1%	?
Cc1cccc(S(=O)(=O)NC(=O)C2(C)CCN2C(=O)c2ccccc2CCc2ccccc2)c1 (stereo not drawn)	-4.0%	/	/	/	/	-6.8%
COc1ccc(C)cc1NC(=O)CSCc1ccccc1C	0.6%	/	-0.6%	0.8%	-0.9%	-1.2%
CN(C)CCNC(=O)c1ccc2c(c1)NC(=O)C(CS(=O)(=O)Cc1cccc(Br)c1)N2 (stereo not drawn)	31.6µM*	10.4%	/	/	/	267.7%
Cc1[nH]c2ccccc2c1C(=O)CSc1nnnn1C1CCCC1	/	/	/	/	/	-14.8%
CCCOC(=S)N/C(=N\S(=O)(=O)c1ccccc1)c1ccccc1	-0.9%	0.0%	-1.2%	9.8%	-4.0%	35.5µM*
O=C(Nc1cccc(-c2cn3cccnc3n2)c1)c1ccco1	-3.6%	9.9%	-5.7%	0.4%	-6.6%	0.9%
O=C(CN1CC2CC(C1)[C@H]1CCCC(=O)N1C2)NCc1ccc2c(c1)OCO2 (stereo partly drawn)	/	/	/	/	/	36.1%
CC1=NN(c2nc(C)cc(C)n2)C(=O)C1Cc1ccc(Cl)cc1 (stereo not drawn)	/	/	/	/	/	39.5%
O=C(NC(=S)NCCN1CCOCC1)c1ccccc1Br	25.1µM*	1.9%	-0.2%	5.4%	-0.2%	2.0%
CC(OC(=O)c1ccc(NC(=O)CC#N)cc1)C(=O)Nc1ccc(N2CCOCC2)cc1 (stereo not drawn)	/	/	/	/	/	-29.5%
COc1ccccc1CNC(=O)CCC(=O)N1CC(C)Sc2ccccc21 (stereo not drawn)	-4.1%	0.0%	0.1%	-9.8%	-1.1%	440.5%
Cc1nn(CCc2nn[nH]n2)c2nc(C(F)(F)F)cc(C(F)(F)F)c12	10µM*	8.3%	4.6%	-1.9%	-7.1%	53.5%
O=C(O)CCCN1C(=O)/C(=C/c2ccc(-c3nc4ccccc4s3)o2)SC1=S	-0.8%	-2.6%	?	?	-12.5%	?
CCOc1ccccc1NC(=O)CCc1c(C)nc2c3cccnc3nn2c1C	28.2µM*	1.3%	/	/	/	-18.1%
O=C(Cn1ccc2c(Cl)cccc21)Nc1ccc2c(c1)OCCO2	/	/	/	/	/	7.7%
CC1(C)CC(=O)CC(=NCC(=O)O)C1	1.0%	2.3%	?	25.9µM*	-4.2%	-3.3%

Bioassay records: PubChem, National Center for Advancing Translational Sciences (NCATS)
